Compounds with a hit are over-represented: about 10% of the library has one in this group of screens.
G9a block: G9a (human) methyltransferase inhibition | 8.8% of 350,000 active | Potency, µM (titrated, usually from 102 µM), for the others: top-dose activity, negative = inhibition, actives largely listed as inhibitors | G9a H3K9 monomethylation, AlphaScreen, 2 h; note: potency is the fitted concentration of half-maximal effect; % is set by controls: 0 for no effect and ±100 for the full control effect; nearly all actives have a fitted effect of over 75% in size
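AlphaScreen read-out: biotin-H3K9 peptide (500 nM) methylation by 20 nM enzyme with 20 uM SAM, 2 h at room temperature after 15 min compound preincubation; anti-monomethyl H3K9 antibody plus donor/acceptor beads, 10 min dark.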
HP1b chromo inh: inhibitors of HP1-beta chromodomain binding to methylated histone tails. AlphaScreen HP1-beta / biotin-H3K9me3 peptide binding. Potency, µM (doses to about 114 µM), for inactives: top-dose activity change, negative = inhibition, usual class: inhibitors. 0.56% of 390,000 active. AID 540317; note: potency is the fitted concentration of half-maximal effect; nearly all actives have a fitted effect of over 70% in size
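Compound inhibition of the preformed complex between 50 nM HP1-beta and 50 nM biotinylated H3K9me3 peptide was read by AlphaScreen. Buffer was PBS pH 7.4 with 0.01% Tween-20. Incubations ran 30 min at room temperature, with 10 ug/mL donor/acceptor beads.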
JMJD2A Tudor inh: blocks the human JMJD2A Tudor domain; O75164; AlphaScreen JMJD2A-Tudor / H3K4me3 peptide binding; Potency, µM (series often up to 114 µM), inactives show at the top dose activity change, negative = inhibition, actives largely listed as inhibitors; 4.4% of 390,000 active; AID 504339; note: potency is the fitted concentration of half-maximal effect; % is set by controls: 0 for no effect and ±100 for the full control effect; nearly all actives have a fitted effect of over 50% in size
BAZ2B block: inhibitors of human BAZ2B bromodomain; Q9UIF8; AlphaScreen BAZ2B-H3K14Ac peptide displacement; Potency, µM (titrated, usually from 114 µM), for inactives: at the top dose activity change, negative = inhibition, actives largely listed as inhibitors; 4.4% of 360,000 active; AID 504333; note: potency is the fitted concentration of half-maximal effect; % is set by controls: 0 for no effect and ±100 for the full control effect; nearly all actives have a fitted effect of over 60% in size
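AlphaScreen luminescence quantifies BAZ2B engagement of H3K14Ac peptide; the protein and biotinylated peptide are both at 50 nM final, buffer PBS pH 7.4 with 0.01% Tween-20, all steps at room temperature.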
CtBP-E1A blk: blocks the CtBP interaction with E1A; AlphaScreen GST-E1A/His-CtBP binding, 1536-well; active compounds read low; activity change, % (concentration not given with the values); 0.49% of 340,000 active; AID 651724; in the data active = activity change below about -65%; inconclusive = mostly about -30% to -63%; note: % is set by controls: 0 for no effect and ±100 for the full control effect
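GST-E1A and His-tagged CtBP (125 nM each as 5X stock) were preincubated with pin-transferred compound for 2 h at 37 °C in the dark, then glutathione donor and nickel acceptor beads were added for 1 h before AlphaScreen reading.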
Six1-Eya2 blk: inhibitors of human Six1/Eya2 interaction; activity change, % (concentration not given with the values); Q15475+O00167; AlphaScreen GST-Six1/His-Eya2 binding, biochemical; active compounds read low; 0.56% of 360,000 active; AID 651725; in the data active = activity change below about -65%; inconclusive = mostly about -30% to -63%; note: % is set by controls: 0 for no effect and ±100 for the full control effect
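Compounds are tested against tagged Six1 and Eya2 proteins bridged by glutathione donor and nickel acceptor beads; after a one-hour incubation at 37 °C without light, AlphaScreen emission is recorded.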
An asterisk follows results filed as active; [ ] = remark or other dose. Unless noted, calls come from the whole dose curve; as a rule, active = well fitted inhibition curve with a large enough effect; inconclusive = small, poorly fitted or top-dose-only effect; inactive = no such curve, though single readings can be large or run the other way.

Screening O=C(NCc1ccccn1)c1ccc(NS(=O)(=O)c2ccccc2)cc1 returned G9a block 96%, HP1b chromo inh 45%, JMJD2A Tudor inh 1%, BAZ2B block 2%, CtBP-E1A blk 4 and Six1-Eya2 blk 1.
`COCCn1c(=O)c(C)nc2cnc(Oc3cccc(Cl)c3)nc21` gave G9a block 0%[0.501 µM].
Screening Nc1cc(-c2ccc(Cl)cc2)nn1S(=O)(=O)c1cccc2nsnc12 returned G9a block 40µM*, HP1b chromo inh -22%, JMJD2A Tudor inh 45µM*, BAZ2B block inconclusive, CtBP-E1A blk -2 and Six1-Eya2 blk -27.
CN(C)Cc1ccccc1-c1cncnc1Nc1ccccc1 was read as G9a block 0%[0.501 µM].
Screening COC(=O)C1=CN(c2cccc(C)c2)C=C(C(=O)OC)C1c1cc(OC)c(O)c([N+](=O)[O-])c1 returned G9a block 13µM*, HP1b chromo inh inconclusive, JMJD2A Tudor inh 45µM*, BAZ2B block 28µM*, CtBP-E1A blk -20 and Six1-Eya2 blk -26.
`CC(C)CSc1ccc(S(=O)(=O)NCC(=O)O)cc1[N+](=O)[O-]` gave G9a block 50µM*, HP1b chromo inh 27%, JMJD2A Tudor inh -26%, BAZ2B block -28%, CtBP-E1A blk 11 and Six1-Eya2 blk -1.
`CSc1ccc(Cl)c(C(=O)N(C)CC(=O)Nc2ccc(N3CCOCC3)cc2)c1` gave G9a block 35µM*, HP1b chromo inh 25%, JMJD2A Tudor inh -28%, BAZ2B block -3%, CtBP-E1A blk 3 and Six1-Eya2 blk -3.
`Cc1ccc(NC(=O)N2CCc3ccccc32)cc1C` gave G9a block 7%, HP1b chromo inh 49%, JMJD2A Tudor inh 3%, BAZ2B block 0%, CtBP-E1A blk 7 and Six1-Eya2 blk 3.
Cc1ccc(-n2c(=O)c3oc4ccccc4c3n(Cc3ccccc3F)c2=O)cc1C was read as G9a block 5%[59 µM], HP1b chromo inh 40%, JMJD2A Tudor inh 8% and BAZ2B block -39%.
`CCCCCn1c(=O)c2ccccc2n2c(CCl)nnc12` gave G9a block 4%, HP1b chromo inh 36%, JMJD2A Tudor inh -3%, BAZ2B block -14%, CtBP-E1A blk -17 and Six1-Eya2 blk 19.
Screening COc1ccc(C(C#N)CC(=O)c2ccc(OC)c(OCc3ccccc3)c2)cc1OC (stereo not drawn) returned CtBP-E1A blk -1 and Six1-Eya2 blk -7.
Screening O=C1OC(NC(=O)c2ccccc2)C(n2cc(CO)nn2)=C1Cl (stereo not drawn) returned G9a block inconclusive, HP1b chromo inh inconclusive, JMJD2A Tudor inh 89µM*, BAZ2B block inconclusive, CtBP-E1A blk -17 and Six1-Eya2 blk inconclusive.
For CC1(C(=O)NS(=O)(=O)c2ccccc2C(F)(F)F)CCN1C(=O)CCC1CCCC1 (stereo not drawn) the results were CtBP-E1A blk 7 and Six1-Eya2 blk 14.
For CCC(=O)N1c2ccccc2CC1C(=O)NCc1cccc(C)c1 (stereo not drawn) the results were G9a block 22%[59 µM], HP1b chromo inh 18%, JMJD2A Tudor inh -9% and BAZ2B block -4%.
S=c1[nH]nc(-c2ccco2)n1/N=C/c1cccc(Cl)c1 was read as G9a block 0.71µM*, HP1b chromo inh 18%, JMJD2A Tudor inh 79µM*, BAZ2B block -18%, CtBP-E1A blk -18 and Six1-Eya2 blk -18.
For O=C(N/N=C1\CC2CC=CC12)c1ccccc1Cl (stereo not drawn) the results were G9a block -9%, HP1b chromo inh 19%, JMJD2A Tudor inh -9%, BAZ2B block -20%, CtBP-E1A blk -4 and Six1-Eya2 blk -15.
Screening CCN(CC)S(=O)(=O)c1ccc(C)c(NC(=O)CNCc2ccccc2OC)c1 returned G9a block 25µM*, HP1b chromo inh -22%, JMJD2A Tudor inh 11µM*, BAZ2B block 22%, CtBP-E1A blk 4 and Six1-Eya2 blk 9.
Screening CN(C)c1ccc(NS(=O)(=O)c2ccc(Cl)cc2)cc1 returned G9a block 3.5µM*, HP1b chromo inh inconclusive, JMJD2A Tudor inh 56µM*, BAZ2B block 45µM*, CtBP-E1A blk -18 and Six1-Eya2 blk inconclusive.
Screening CS(=O)(=O)Cc1nc2ccccc2oc1=O returned G9a block 40µM*, HP1b chromo inh 20%, JMJD2A Tudor inh 26%, BAZ2B block -22%, CtBP-E1A blk -5 and Six1-Eya2 blk 1.
For CN(N=O)c1ccc(C=C2C=Cc3ccccc32)cc1 the results were HP1b chromo inh -13%, JMJD2A Tudor inh inconclusive, CtBP-E1A blk -3 and Six1-Eya2 blk -23.
Screening Clc1nc(Cl)nc(N(c2ccccc2)c2ccccc2)n1 returned G9a block 50µM*, HP1b chromo inh 5%, JMJD2A Tudor inh 25µM*, BAZ2B block 79µM*, CtBP-E1A blk -10 and Six1-Eya2 blk 8.
Screening Cn1ccnc1SCc1ccc(Cl)cc1Cl returned G9a block 8.9µM*, HP1b chromo inh 8%, JMJD2A Tudor inh inconclusive, BAZ2B block -13%, CtBP-E1A blk -3 and Six1-Eya2 blk 5.
For O=C(O)c1cccc2c1C(=O)c1ccccc1-2 the results were HP1b chromo inh 12%, JMJD2A Tudor inh -2%, BAZ2B block -8%, CtBP-E1A blk 2 and Six1-Eya2 blk 9.
Screening Cc1ccc(C)c(S(=O)(=O)NCc2ccc(C(=O)N3CCN(c4ccccc4)CC3)cc2)c1 returned G9a block -6%, HP1b chromo inh -13%, JMJD2A Tudor inh -35%, BAZ2B block -28%, CtBP-E1A blk -19 and Six1-Eya2 blk 1.
`COc1ccc(C2CC(c3ccccc3)=NN2C(=S)Nc2ccccc2)cc1` (stereo not drawn) gave G9a block inconclusive, HP1b chromo inh 20%, JMJD2A Tudor inh -28%, BAZ2B block inconclusive, CtBP-E1A blk -23 and Six1-Eya2 blk -26.
Screening CCC1CCCCN1CCCNC(=O)c1c(O)nc2ccccn2c1=O (stereo not drawn) returned G9a block 79µM*, HP1b chromo inh 23%, JMJD2A Tudor inh -9%, BAZ2B block -17%, CtBP-E1A blk 4 and Six1-Eya2 blk 1.

High-throughput results (PubChem BioAssay)
